Assay [1] is described as follows: qHTS assay to identify small molecule antagonists of the glucocorticoid receptor (GR) signaling pathway - cell viability counter screen (AID 720693). Also: nearly all actives have a fitted effect of over 55% in size. For orientation: In qHTS, concentration-response curves come from the screen itself.
The nature of assay [2]: qHTS assay for identifying genotoxic compounds that show differential cytotoxicity against isogenic chicken DT40 cell lines with known DNA damage response pathways - wild type cell line (AID 743012). Also: nearly all actives have a fitted effect of over 60% in size. Also: potency is read from the fitted curve at half-maximal effect. In a few lines: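 Using parental DT40 (300 cells/well), compounds delivered in DMSO incubate 40 h at 37 C/5% CO2. CellTiter-Glo reagent then stands 30 min at room temperature, and luminescence gives cell viability.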

The nature of assay [3]: qHTS assay for identifying genotoxic compounds that show differential cytotoxicity against isogenic chicken DT40 cell lines with known DNA damage response pathways - Rev3 mutant cell line (AID 743014). Also: nearly all actives have a fitted effect of over 55% in size.
Assay [4] in a line: qHTS assay to identify small molecule antagonists of the androgen receptor (AR) signaling pathway - cell viability counter screen (AID 743033; also: nearly all actives have a fitted effect of over 45% in size).
Assay [5] is described as follows: qHTS assay to identify small molecule antagonists of the androgen receptor (AR) signaling pathway using the MDA cell line - cell viability counter screen (AID 743041; also: nearly all actives have a fitted effect of over 45% in size; also: potency is read from the fitted curve at half-maximal effect). In a few lines: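 MDA-kb2 AR-luc human breast carcinoma cells (MMTV-luciferase, AR/GR responsive) were treated with compounds plus R1881 agonist for 16 h at 37 °C. Viability was read as CellTiter-Fluor fluorescence in the same wells as the reporter assay.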

Assay [6] in a line: qHTS assay for identifying genotoxic compounds that show differential cytotoxicity against isogenic chicken DT40 cell lines with known DNA damage response pathways - Rad54/Ku70 mutant cell line (AID 743015). Also: nearly all actives have a fitted effect of over 60% in size. Also: potency is read from the fitted curve at half-maximal effect.
Assay [7] has as its target Androgen receptor (Homo sapiens) (UniProt P10275). In words: qHTS assay to identify small molecule agonists of the androgen receptor (AR) signaling pathway using the MDA cell line (AID 743040; also: nearly all actives have a fitted effect of over 20% in size). The essentials:
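MDA-kb2 breast carcinoma cells stably carrying an MMTV-driven luciferase reporter (AR- and GR-responsive) were seeded and held 5 h at 37C, 0% CO2, then exposed to compounds in DMSO for 16 h. Luminescence was read 30 min after ONE-Glo addition.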

The target is the same in assay [8]. In words: qHTS assay to identify small molecule antagonists of the androgen receptor (AR) signaling pathway using the MDA cell line (AID 743042; also: nearly all actives have a fitted effect of over 55% in size). The essentials: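 MDA-kb2 cells (human breast carcinoma, stably carrying an MMTV-luciferase reporter responsive to AR and GR) were plated at 3,000 cells/well and preincubated 5 hr at 37C, then given compound plus R1881 agonist for 16 h. ONE-Glo luminescence was read.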

Molecules are shown by their SMILES. Inconclusive results are not listed. Active and inactive are the calls of the source. Calls follow the shape of the dose curve; as a rule, active = well fitted curve in the direction sought with a large enough effect in the repeat runs; inconclusive = weak or mixed curves; inactive = no such curve, though single readings can be large; an effect the other way counts as inactive or inconclusive. Positions of bridges follow the written chain, without caps; N, C: chain ends. Non-standard residues stand in square brackets, D forms with d. Residues, ends and D or L forms follow the SMILES beside them. ξ: configuration not given here. *: point of attachment. d(aThr) = C[C@@H](O)[C@@H](N)C(=O)O; ξThr(3R) = C[C@@H](O)C(N)C(=O)O; X3 = CC[C@@H](C)CCCCC(=O)*; dDab = NCC[C@@H](N)C(=O)O

Sequence of Androgen receptor (Homo sapiens) (P10275 whole entry, looked up): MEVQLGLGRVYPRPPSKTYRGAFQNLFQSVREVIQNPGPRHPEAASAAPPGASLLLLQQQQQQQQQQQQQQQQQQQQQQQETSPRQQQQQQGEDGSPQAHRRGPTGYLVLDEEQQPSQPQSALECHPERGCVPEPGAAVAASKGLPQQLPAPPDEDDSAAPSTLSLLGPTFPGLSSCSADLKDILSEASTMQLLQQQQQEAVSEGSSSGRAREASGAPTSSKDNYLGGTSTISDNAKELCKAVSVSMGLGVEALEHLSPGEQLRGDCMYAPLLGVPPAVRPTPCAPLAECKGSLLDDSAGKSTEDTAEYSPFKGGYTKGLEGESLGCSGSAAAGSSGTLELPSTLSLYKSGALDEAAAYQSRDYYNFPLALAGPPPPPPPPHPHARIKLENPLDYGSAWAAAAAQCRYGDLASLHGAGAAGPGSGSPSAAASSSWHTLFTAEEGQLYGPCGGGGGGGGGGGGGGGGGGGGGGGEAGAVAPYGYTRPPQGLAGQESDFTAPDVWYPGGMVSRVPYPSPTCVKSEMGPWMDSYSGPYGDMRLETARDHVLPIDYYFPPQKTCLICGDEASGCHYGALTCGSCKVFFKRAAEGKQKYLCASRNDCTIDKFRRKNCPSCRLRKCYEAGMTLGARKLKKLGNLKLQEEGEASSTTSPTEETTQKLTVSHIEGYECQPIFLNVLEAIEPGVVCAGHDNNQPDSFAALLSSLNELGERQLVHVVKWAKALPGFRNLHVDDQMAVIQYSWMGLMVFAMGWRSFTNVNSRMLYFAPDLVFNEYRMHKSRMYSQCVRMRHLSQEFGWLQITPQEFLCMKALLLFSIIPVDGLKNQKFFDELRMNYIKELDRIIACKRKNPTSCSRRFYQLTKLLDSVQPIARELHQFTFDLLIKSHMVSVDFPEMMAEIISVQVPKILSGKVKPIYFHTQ

As for `CC[C@@H]1/C=C(\C)C[C@H](C)C[C@H](OC)[C@H]2O[C@@](O)(C(=O)C(=O)N3CCCC[C@H]3C(=O)O[C@H](/C(C)=C/[C@@H]3CC[C@@H](Cl)[C@H](OC)C3)[C@H](C)[C@@H](O)CC1=O)[C@H](C)C[C@@H]2OC`, the Potency result in assay [1], in assay [2], in assay [3], in assay [4] and in assay [5] was “inactive” each time.
For `CN1c2cc(O)c(N=NC(N)=O)cc2CC1S(=O)(=O)O` (stereo not drawn), the Potency result in assay [1], in assay [2], in assay [6], in assay [4] and in assay [5] was “inactive” in each case.
Turning to `C[C@]12CCC(=O)C=C1CC[C@@H]1[C@@H]2[C@@H](O)C[C@@]2(C)[C@H]1CC[C@]2(O)C(=O)COP(=O)(O)O`, the Potency result in assay [1], in assay [2], in assay [6], in assay [4] and in assay [5] was “inactive” in each case.
With `CN[C@@H]1[C@H](O[C@H]2[C@H](O[C@H]3[C@H](O)[C@@H](O)[C@H](N=C(N)N)[C@@H](O)[C@@H]3N=C(N)N)O[C@@H](C)[C@]2(O)C=O)O[C@@H](CO)[C@H](O)[C@H]1O`, the Potency entry in assay [1], in assay [2], in assay [6], in assay [4] and in assay [5] was “inactive” each time.
Turning to `CC(=O)N[C@@H]([C@@H](O)[C@H](O)[C@H](O)CO)[C@@H](O)CC(=O)C(=O)O`, the Potency result in assay [1], in assay [2], in assay [6], in assay [4] and in assay [5] was “inactive” throughout.
Regarding `CCC[C@@]1(CCc2ccccc2)CC(O)=C([C@H](CC)c2cccc(NS(=O)(=O)c3ccc(C(F)(F)F)cn3)c2)C(=O)O1`, the Potency entry in assay [1], in assay [2], in assay [6], in assay [4] and in assay [5] was “inactive” each time.
`O=C(NCCNCC(O)COc1ccc(O)cc1)N1CCOCC1` (stereo not drawn): the Potency entry in assay [1], in assay [2], in assay [6], in assay [4] and in assay [5] was “inactive” throughout.
As for `O=C(O)c1cc(O)c2c(c1)[O][Bi][O]2`, the Potency result in assay [1], in assay [2], in assay [6], in assay [4] and in assay [5] was “inactive” in each case.
On to `CC(=O)Nc1c(I)c(C(=O)N[C@H]2C(O)O[C@H](CO)[C@@H](O)[C@@H]2O)c(I)c(N(C)C(C)=O)c1I` (stereo partly drawn), for which the Potency entry in assay [1], in assay [2], in assay [6], in assay [4] and in assay [5] was “inactive” in each case.
As to `NS(=O)(=O)c1cc2c(cc1Cl)NC(Cc1ccccc1)NS2(=O)=O` (stereo not drawn), the Potency result in assay [1], in assay [2], in assay [6], in assay [4] and in assay [5] was “inactive” throughout.
Turning to `CCCCC(=O)N(Cc1ccc(-c2ccccc2-c2nn[nH]n2)cc1)[C@@H](C(=O)O)C(C)C`, the Potency result in assay [1], in assay [2], in assay [6], in assay [4] and in assay [5] was “inactive” in each case.
As for `CC(=O)N[C@@H](CC(=O)N[C@@H](CCC(=O)O)C(=O)O)C(=O)O`, the Potency entry in assay [1], in assay [2], in assay [6], in assay [4] and in assay [5] was “inactive” throughout.
For `CN(C)C=Nc1c(I)cc(I)c(CCC(=O)O)c1I`, the Potency result in assay [1], in assay [2], in assay [6], in assay [4] and in assay [5] was “inactive” in each case.
With `O=c1[nH]cnc2[nH]cc(CN3CCCCC3)c12`, the Potency result in assay [1], in assay [2], in assay [6], in assay [4] and in assay [5] was “inactive” throughout.
For the compound `CN(CCO)CC(O)Cn1cnc2c1c(=O)n(C)c(=O)n2C` (stereo not drawn) (tested in a mixture with another compound), the Potency entry in assay [1], in assay [2], in assay [6], in assay [4] and in assay [5] was “inactive” in each case.
For the compound `CCCC(CCC)C(N)=O`, the Potency result in assay [1], in assay [2], in assay [6], in assay [4] and in assay [5] was “inactive” each time.
As to `CCOC(=O)C1=C[C@@H](OC(CC)CC)[C@H](NC(C)=O)[C@@H](N)C1`, the Potency result in assay [1], in assay [2], in assay [6], in assay [4] and in assay [5] was “inactive” in each case.
Turning to `CC[C@H](C)[C@@H]1NC(=O)[C@H](Cc2ccc(O)cc2)NC(=O)[C@@H](N)CSSC[C@@H](C(=O)N2CCC[C@H]2C(=O)N[C@@H](CC(C)C)C(=O)NCC(N)=O)NC(=O)[C@H](CC(N)=O)NC(=O)[C@H](CCC(N)=O)NC1=O`, the Potency result in assay [1], in assay [2], in assay [6], in assay [4] and in assay [5] was “inactive” in each case.
On to `CC1=C(C(=O)OCCN(Cc2ccccc2)c2ccccc2)C(c2cccc([N+](=O)[O-])c2)C(P2(=O)OCC(C)(C)CO2)=C(C)N1` (stereo not drawn), for which the Potency entry in assay [1], in assay [4] and in assay [5] was “inactive” each time. Besides, the Potency is 29.8 µM (active) in assay [2] and 26.6 µM (active) in assay [6].
For the compound `CC[C@@H](C)CCCCC(=O)N[C@H](CCN)C(=O)N[C@@H](C(=O)N[C@H](CCN)C(=O)N[C@@H]1CCNC(=O)C([C@@H](C)O)NC(=O)[C@@H](CCN)NC(=O)[C@@H](CCN)NC(=O)[C@@H](CC(C)C)NC(=O)[C@@H](Cc2ccccc2)NC(=O)[C@@H](CCN)NC1=O)[C@@H](C)O` (stereo partly drawn) (X3-[dDab][d(aThr)][dDab][dDab][dDab][dF][dL][dDab][dDab][ξThr(3R)]; lactam 4-C), the Potency result in assay [1], in assay [2], in assay [6], in assay [4] and in assay [5] was “inactive” throughout.
For the compound `O=C(O)CN(CC(=O)O)CC1=CC2C(=CC1=O)Oc1cc(O)c(CN(CC(=O)O)CC(=O)O)cc1C21OC(=O)c2ccccc21` (stereo not drawn), the Potency result in assay [1], in assay [2], in assay [6], in assay [4], in assay [7] and in assay [8] was “inactive” throughout.
As for `CCCCCCCCCCCCCCCCCC(=O)OCC(C)O` (stereo not drawn), the Potency result in assay [1], in assay [2], in assay [6] and in assay [4] was “inactive” throughout. Also, the Potency in assay [5] was 26.6 µM (active).
As to `CCCCCCCCCCCCCCCC(=O)OC[C@@H](O)[C@H]1OC[C@H](O)[C@H]1O`, the Potency entry in assay [1], in assay [2], in assay [6], in assay [4] and in assay [5] was “inactive” in each case.
Consider `N#CC(c1ccc(Cl)cc1)c1c(Cl)cc(-n2ncc(=O)[nH]c2=O)cc1Cl` (stereo not drawn), for which the Potency entry in assay [1], in assay [4], in assay [7], in assay [5] and in assay [8] was “inactive” in each case. Besides, the Potency in assay [2] and in assay [6] was 29.8 µM (active) throughout.
In the case of `CCCCCCCCCCCCCCCC(=O)OC[C@@H](NC(=O)C(Cl)Cl)[C@H](O)c1ccc([N+](=O)[O-])cc1`, the Potency result in assay [1], in assay [2], in assay [6], in assay [4] and in assay [5] was “inactive” in each case.

The values are drawn from PubChem BioAssay (Tox21).
